In PubChem BioAssay (Tox21) one finds Potency and outcome data, which are given here for seven compounds.

Experiment [1] in a line: qHTS assay to identify small molecule antagonists of the sonic hedgehog signaling (Shh) pathway (AID 1259369; calls by dose curve; note: nearly all actives have a fitted effect of over 45% in size; note: potency is the fitted concentration of half-maximal effect). In outline:
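NIH/3T3-derived Gli1-Luc reporter cells plated 4 h, dosed with compound, then stimulated with conditioned medium for 24 h at 37 C. Firefly luciferase luminescence read after 30 min with detection reagent at room temperature.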

In experiment [2] the target is Estrogen receptor beta (Homo sapiens) (UniProt Q92731). Description: qHTS assay to identify small molecule agonists of the estrogen receptor beta (ER-beta) signaling pathway (AID 1259377; active = well fitted activation curve with a large enough effect in the signal ratio in the repeat runs, not every such curve was filed as active; the % refers to the signal ratio). Summed up:
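Read-out: beta-lactamase FRET fluorescence. Cell line: ER-beta-UAS-bla HEK293T in 2% charcoal-stripped FBS. Exposure: 16 hr at 37C. Substrate step: 2 h at room temperature.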
(Quantitative high-throughput screening tests each substance at several concentrations.)

Experiment [3] shares this target. Description: qHTS assay to identify small molecule antagonists of the estrogen receptor beta (ER-beta) signaling pathway (AID 1259378; active = well fitted inhibition curve with a large enough effect in the signal ratio in the repeat runs, not every such curve was filed as active; the % refers to the signal ratio; note: potency is the fitted concentration of half-maximal effect). In outline: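 ER-beta-UAS-bla HEK293T cells in 2% charcoal-stripped FBS medium treated with compound plus 1nM final 17-beta-estradiol for 16 hr at 37C. Beta-lactamase reporter read by FRET substrate fluorescence after 2 hours at room temperature.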

Experiment [4] can be described thus: qHTS assay to identify small molecule agonists of the androgen receptor (AR) signaling pathway in the presence of an antagonist - cell viability counter screen (AID 1259379). Note: nearly all actives have a fitted effect of over 25% in size. Note: potency is the fitted concentration of half-maximal effect. Summed up: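 MDA-kb2 cells (MMTV-luciferase, AR/GR), 3,000/well, 5 h attachment, then 3.0 µM nilutamide (final) and compounds at 15 concentrations. Viability by CellTiter-Fluor fluorescence after 16 h at 37 °C, 0% CO2, in the reporter wells.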

Experiment [5] in a line: qHTS assay to identify small molecule agonists of the estrogen receptor beta (ER-beta) signaling pathway - cell viability counter screen (AID 1259380). Note: nearly all actives have a fitted effect of over 30% in size. Summed up: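 ER-beta-UAS-bla HEK293T cells in medium with 2% charcoal-stripped FBS, pre-incubated 6 hr, then treated 16 hr at 37C. Cytotoxicity read in the same wells by CellTiter-Glo luminescence after 30 min at room temperature.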

The target of experiment [6] is Androgen receptor (Homo sapiens) (UniProt P10275). Description: qHTS assay to identify small molecule agonists of the androgen receptor (AR) signaling pathway in the presence of an antagonist (AID 1259381; calls by dose curve; note: nearly all actives have a fitted effect of over 15% in size; note: potency is the fitted concentration of half-maximal effect). Summed up: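 MDA-kb2 cells carrying MMTV-luciferase (AR/GR responsive), 3,000 cells/well, co-treated with 3.0 uM nilutamide final. Compounds at 15 concentrations, 16 hr at 37C without CO2. Luciferase luminescence read after 30 min with ONE-Glo.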
Androgen receptor (Homo sapiens), sequence (P10275 whole entry, looked up): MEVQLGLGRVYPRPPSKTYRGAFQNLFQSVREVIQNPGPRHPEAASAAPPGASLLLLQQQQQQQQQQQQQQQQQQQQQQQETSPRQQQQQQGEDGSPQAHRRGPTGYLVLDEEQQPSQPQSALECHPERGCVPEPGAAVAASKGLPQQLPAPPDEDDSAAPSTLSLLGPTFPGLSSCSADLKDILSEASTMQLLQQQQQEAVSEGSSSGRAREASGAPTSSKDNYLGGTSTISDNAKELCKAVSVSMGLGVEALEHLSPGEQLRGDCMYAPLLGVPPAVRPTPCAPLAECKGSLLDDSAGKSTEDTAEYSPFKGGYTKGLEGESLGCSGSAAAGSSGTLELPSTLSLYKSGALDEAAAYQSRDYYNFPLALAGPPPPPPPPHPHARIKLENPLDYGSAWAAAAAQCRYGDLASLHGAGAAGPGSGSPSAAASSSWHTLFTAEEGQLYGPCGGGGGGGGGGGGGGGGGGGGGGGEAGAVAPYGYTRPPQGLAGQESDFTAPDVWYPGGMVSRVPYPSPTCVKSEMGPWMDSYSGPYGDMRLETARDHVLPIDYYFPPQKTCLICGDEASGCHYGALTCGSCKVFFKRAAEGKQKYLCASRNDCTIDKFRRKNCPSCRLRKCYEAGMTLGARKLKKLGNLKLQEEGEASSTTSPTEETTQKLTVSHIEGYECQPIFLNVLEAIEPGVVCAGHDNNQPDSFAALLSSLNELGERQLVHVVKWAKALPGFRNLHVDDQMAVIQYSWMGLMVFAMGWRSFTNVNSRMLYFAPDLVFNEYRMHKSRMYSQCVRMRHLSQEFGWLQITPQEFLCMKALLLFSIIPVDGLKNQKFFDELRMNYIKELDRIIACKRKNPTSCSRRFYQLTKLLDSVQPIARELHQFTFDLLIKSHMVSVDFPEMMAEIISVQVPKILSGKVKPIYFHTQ

Experiment [7] concerns the target Estrogen receptor (Homo sapiens) (UniProt P03372). Briefly: qHTS assay to identify small molecule agonists of the estrogen receptor alpha (ER-alpha) signaling pathway in the presence of an antagonist (AID 1259383; calls by dose curve; note: top concentration of the series differs between compounds; nearly all actives have a fitted effect of over 15% in size). In outline:
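VM7Luc4E2 cells express endogenous full-length ER-alpha with an ERE-luciferase reporter and were hormone-deprived for 5 days. Compounds at 15 concentrations were added with 10.0nM ICI-182,780 for 22hr at 37C. Luminescence was read with ONE-Glo.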

A short description of experiment [8]: qHTS assay to identify small molecule agonists of the estrogen receptor alpha (ER-alpha) signaling pathway in the presence of an antagonist - cell viability counter screen (AID 1259386).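 Note: cells exposed to compounds for 22 h at 37 °C before the viability read; nearly all actives have a fitted effect of over 30% in size.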 Note: potency is the fitted concentration of half-maximal effect. In outline:
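Cell viability in VM7Luc4E2 cells (endogenous full-length ER-alpha) measured by CellTiter-Fluor fluorescence in the same wells as the luciferase screen. Cells pre-cultured 5 days in charcoal-stripped serum, then treated 22 h with compounds at 15 concentrations plus 10.0nM ICI-182,780.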

In experiment [9] the target is Progesterone receptor (Homo sapiens) (UniProt P06401). Description: qHTS assay to identify small molecule agonists of the progesterone receptor (PR) signaling pathway (AID 1346784; calls by dose curve; note: nearly all actives have a fitted effect of over 30% in size; note: potency is the fitted concentration of half-maximal effect). Summed up: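 Compounds were tested for PR agonism in HEK 293T cells bearing a beta-lactamase gene under UAS control. Treatment lasted 16 hr at 37C; signal came from fluorescence of a FRET substrate.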
Progesterone receptor (Homo sapiens), sequence (P06401 whole entry, looked up): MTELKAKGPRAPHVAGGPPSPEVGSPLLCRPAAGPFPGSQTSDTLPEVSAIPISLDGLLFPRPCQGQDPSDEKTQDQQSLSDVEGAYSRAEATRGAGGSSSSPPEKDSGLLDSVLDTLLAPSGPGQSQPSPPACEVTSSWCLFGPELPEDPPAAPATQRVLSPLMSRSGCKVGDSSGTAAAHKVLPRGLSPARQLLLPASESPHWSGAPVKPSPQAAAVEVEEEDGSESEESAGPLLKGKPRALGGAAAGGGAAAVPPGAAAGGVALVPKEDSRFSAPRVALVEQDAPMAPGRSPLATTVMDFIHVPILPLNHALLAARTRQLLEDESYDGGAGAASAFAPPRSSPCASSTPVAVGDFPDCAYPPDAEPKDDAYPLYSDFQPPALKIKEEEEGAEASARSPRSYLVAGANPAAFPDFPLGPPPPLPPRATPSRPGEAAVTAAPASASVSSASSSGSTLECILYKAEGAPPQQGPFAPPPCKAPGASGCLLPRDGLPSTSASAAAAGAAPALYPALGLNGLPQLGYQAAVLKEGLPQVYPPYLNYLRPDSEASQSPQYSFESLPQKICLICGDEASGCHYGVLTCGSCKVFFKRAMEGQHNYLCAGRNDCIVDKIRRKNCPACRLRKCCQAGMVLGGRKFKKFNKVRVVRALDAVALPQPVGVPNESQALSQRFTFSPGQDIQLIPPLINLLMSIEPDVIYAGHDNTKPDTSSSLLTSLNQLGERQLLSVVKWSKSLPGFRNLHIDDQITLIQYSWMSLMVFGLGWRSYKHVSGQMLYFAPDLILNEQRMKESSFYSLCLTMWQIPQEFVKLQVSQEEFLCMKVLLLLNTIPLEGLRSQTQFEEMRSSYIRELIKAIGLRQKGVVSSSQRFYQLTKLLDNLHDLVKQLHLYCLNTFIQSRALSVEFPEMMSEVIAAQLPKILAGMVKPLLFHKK

Experiment [10] shares this target. Description: qHTS assay to identify small molecule antagonists of the progesterone receptor (PR) signaling pathway (AID 1346795; active = well fitted inhibition curve with a large enough effect in the signal ratio in the repeat runs, not every such curve was filed as active; the % refers to the signal ratio). In outline:
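In HEK293T cells bearing the PR-UAS-bla reporter, compound effects on promegestone-driven (1 nM) beta-lactamase expression are assessed after 16 hr using a fluorescent FRET substrate incubated 2 hr at room temperature.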

A short description of experiment [11]: qHTS assay to identify small molecule antagonists of the progesterone receptor (PR) signaling pathway - cell viability counter screen (AID 1346798). Note: series mostly up to about 92 µM; nearly all actives have a fitted effect of over 50% in size. Summed up: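 Following a 4 hr attachment, PR-UAS-bla HEK293T cells in charcoal-stripped FBS medium were exposed to compounds with R5020 for 16 hr; CellTiter-Glo was added and luminescence read after 30 min at room temperature.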

Experiment [12] is described as follows: qHTS assay to identify small molecule agonists of the progesterone receptor (PR) signaling pathway - cell viability counter screen (AID 1346799; calls by dose curve; note: nearly all actives have a fitted effect of over 45% in size). Summed up:
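Here, 3,000 PR-UAS-bla HEK293T cells per well were treated with compounds for 16 hr after a 6 hr preincubation at 37C and 5% CO2; cell viability is the CellTiter-Glo luminescence signal.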

A short description of experiment [13]: qHTS assay to identify small molecule antagonists of the TGF-beta/Smad signaling pathway - cell viability counter screen (AID 1346824). Note: nearly all actives have a fitted effect of over 50% in size. In outline:
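SBE-bla HEK 293T cells, incubated overnight, then compound plus 0.25 ng/mL TGF-beta1 (stock added) for 5 hr at 37 C. Viability was read in the same wells by CellTiter-Glo luminescence after 30 min at room temperature.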

Experiment [14] can be described thus: qHTS assay to identify small molecule agonists of the TGF-beta/Smad signaling pathway - cell viability counter screen (AID 1346829). Note: top concentration of the series differs between compounds; nearly all actives have a fitted effect of over 45% in size. In outline:
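Luminescence from CellTiter-Glo, read after a 30 min room-temperature incubation, gives cell viability of SBE-bla HEK 293T cells treated 5 hr with compounds at 37 C.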

The target in experiment [15] is Thyrotropin-releasing hormone receptor (Homo sapiens) (UniProt P34981). Briefly: qHTS assay to identify small molecule antagonists of the thyrotropin-releasing hormone receptor (TRHR) signaling pathway (AID 1346877; active = well fitted inhibition curve with a large enough effect in the repeat runs, not every such curve was filed as active; note: series mostly up to about 51 µM). In outline:
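TRHR-expressing HEK293 cells loaded with calcium dye for 2 h at 37 C; compounds pre-incubated 5 min at room temperature before TRH challenge at 1 nM final. Intracellular calcium fluorescence read kinetically for 3 min; 15 concentrations in triplicate.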

Experiment [16] has the same target. Description: qHTS assay to identify small molecule agonists of the thyrotropin-releasing hormone receptor (TRHR) signaling pathway (AID 1346891; calls by dose curve; note: series mostly up to about 58 µM). Summed up: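 Screening of agonists relied on calcium signalling in HEK293 cells expressing human TRHR: dye loading 2 h at 37 °C preceded compound addition and a 3-min fluorescence time course.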
Experiment [17] is described as follows: qHTS assay to identify small molecule antagonists of the estrogen receptor beta (ER-beta) signaling pathway - cell viability counter screen (AID 1259382). Note: series mostly up to about 92 µM; nearly all actives have a fitted effect of over 55% in size. In outline:
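ER-beta-UAS-bla HEK293T cells in 2% charcoal-stripped FBS medium, treated with compound plus 1 nM 17-beta-estradiol for 16 h at 37C. Viability read by CellTiter-Glo luminescence after 30 min at room temperature in the same wells.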

Experiment [18] is described as follows: qHTS assay to identify small molecule agonists or antagonists of the thyroid stimulating hormone receptor (TSHR) signaling pathway - wild type cell line counter screen (AID 1259384; calls by dose curve). In outline:
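Wild-type Hek293 cells, 800/well, 18 h at 37C, then compound with Ro20-1724 for 30 min RT. cAMP by HTRF (cAMP-d2/anti-cAMP cryptate), 1 h RT, fluorescence read. 15 concentrations, triplicates.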

Experiment [19] in a line: qHTS assay to identify small molecule agonists of the TGF-beta/Smad signaling pathway (AID 1346859; active = well fitted activation curve with a large enough effect in the signal ratio in the repeat runs, not every such curve was filed as active; the % refers to the signal ratio; note: series mostly up to about 77 µM). In outline: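 Each well held 4,000 SBE-bla HEK 293T cells incubated overnight before compound addition; 5 hr later the cleavable FRET substrate went on for 2 hr at room temperature, and fluorescence was read at two emissions.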
The target in experiment [20] is Thyrotropin receptor (Homo sapiens) (UniProt P16473). Briefly: qHTS assay to identify small molecule antagonists of the thyroid stimulating hormone receptor (TSHR) signaling pathway (AID 1259385; calls by dose curve; note: nearly all actives have a fitted effect of over 20% in size). Summed up: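 TSHR-HEK293 cells (800/well) plated 18 h, then compounds with Ro20-1724 and TSH at 1.5 ng/mL final, 30 min at room temperature. cAMP quantified by HTRF (cAMP-d2/anti-cAMP-cryptate, 1 h); 15 concentrations in triplicate.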
Thyrotropin receptor (Homo sapiens), sequence (P16473 whole entry, looked up): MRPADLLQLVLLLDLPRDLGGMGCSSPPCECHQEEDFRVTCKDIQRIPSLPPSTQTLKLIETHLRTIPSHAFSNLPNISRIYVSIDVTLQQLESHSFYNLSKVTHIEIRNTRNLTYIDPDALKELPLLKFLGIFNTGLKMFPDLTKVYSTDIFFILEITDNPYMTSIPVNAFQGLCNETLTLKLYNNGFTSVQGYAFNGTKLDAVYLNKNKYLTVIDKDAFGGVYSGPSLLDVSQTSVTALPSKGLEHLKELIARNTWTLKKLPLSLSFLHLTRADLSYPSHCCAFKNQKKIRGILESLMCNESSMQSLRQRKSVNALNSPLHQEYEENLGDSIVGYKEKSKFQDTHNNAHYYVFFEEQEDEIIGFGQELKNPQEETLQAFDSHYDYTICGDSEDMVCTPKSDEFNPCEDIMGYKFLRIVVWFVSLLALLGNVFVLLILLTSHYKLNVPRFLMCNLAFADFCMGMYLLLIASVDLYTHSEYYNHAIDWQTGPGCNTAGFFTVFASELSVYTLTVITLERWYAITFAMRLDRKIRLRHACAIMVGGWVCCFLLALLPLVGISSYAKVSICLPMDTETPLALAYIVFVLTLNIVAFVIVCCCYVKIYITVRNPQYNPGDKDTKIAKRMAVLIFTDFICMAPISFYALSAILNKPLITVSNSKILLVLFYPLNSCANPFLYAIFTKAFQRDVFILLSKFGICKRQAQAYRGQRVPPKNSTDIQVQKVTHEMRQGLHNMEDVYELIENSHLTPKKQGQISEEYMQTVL

SMILES strings stand for the structures. Values without a mark were called inactive. Records with an inconclusive call do not appear. Calls of active or inactive are those of the source. Unless noted, calls come from the whole dose curve; as a rule, active = well fitted curve in the direction sought with a large enough effect in the repeat runs; inconclusive = weak or mixed curves; inactive = no such curve, though single readings can be large; an effect the other way counts as inactive or inconclusive.

Estrogen receptor (Homo sapiens), sequence (P03372 whole entry, looked up): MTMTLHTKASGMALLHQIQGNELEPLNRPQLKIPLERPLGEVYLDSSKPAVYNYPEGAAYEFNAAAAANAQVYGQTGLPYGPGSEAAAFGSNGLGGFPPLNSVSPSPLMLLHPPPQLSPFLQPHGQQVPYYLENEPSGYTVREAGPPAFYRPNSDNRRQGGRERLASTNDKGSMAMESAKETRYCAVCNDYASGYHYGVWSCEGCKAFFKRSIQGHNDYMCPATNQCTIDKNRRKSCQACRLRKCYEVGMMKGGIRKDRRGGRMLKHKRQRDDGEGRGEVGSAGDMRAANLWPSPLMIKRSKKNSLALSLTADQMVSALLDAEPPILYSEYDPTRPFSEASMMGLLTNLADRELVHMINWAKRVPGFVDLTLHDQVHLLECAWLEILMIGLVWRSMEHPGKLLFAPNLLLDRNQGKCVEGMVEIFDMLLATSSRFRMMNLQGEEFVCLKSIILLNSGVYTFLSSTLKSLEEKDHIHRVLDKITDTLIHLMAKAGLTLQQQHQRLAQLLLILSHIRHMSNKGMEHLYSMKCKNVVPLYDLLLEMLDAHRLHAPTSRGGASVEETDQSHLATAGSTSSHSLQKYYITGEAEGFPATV
Thyrotropin-releasing hormone receptor (Homo sapiens), sequence (P34981 whole entry, looked up): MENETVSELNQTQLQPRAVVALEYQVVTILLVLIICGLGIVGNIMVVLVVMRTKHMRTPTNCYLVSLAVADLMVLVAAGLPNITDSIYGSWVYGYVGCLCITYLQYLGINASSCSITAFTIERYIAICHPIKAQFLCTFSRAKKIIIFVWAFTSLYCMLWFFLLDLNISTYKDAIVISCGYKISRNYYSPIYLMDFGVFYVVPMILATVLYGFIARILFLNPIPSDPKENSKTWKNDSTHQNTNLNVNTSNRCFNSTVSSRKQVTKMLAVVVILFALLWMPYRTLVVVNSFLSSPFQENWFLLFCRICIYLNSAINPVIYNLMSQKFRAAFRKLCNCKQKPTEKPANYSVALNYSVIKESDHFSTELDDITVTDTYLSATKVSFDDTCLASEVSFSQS
Estrogen receptor beta (Homo sapiens), sequence (Q92731 whole entry, looked up): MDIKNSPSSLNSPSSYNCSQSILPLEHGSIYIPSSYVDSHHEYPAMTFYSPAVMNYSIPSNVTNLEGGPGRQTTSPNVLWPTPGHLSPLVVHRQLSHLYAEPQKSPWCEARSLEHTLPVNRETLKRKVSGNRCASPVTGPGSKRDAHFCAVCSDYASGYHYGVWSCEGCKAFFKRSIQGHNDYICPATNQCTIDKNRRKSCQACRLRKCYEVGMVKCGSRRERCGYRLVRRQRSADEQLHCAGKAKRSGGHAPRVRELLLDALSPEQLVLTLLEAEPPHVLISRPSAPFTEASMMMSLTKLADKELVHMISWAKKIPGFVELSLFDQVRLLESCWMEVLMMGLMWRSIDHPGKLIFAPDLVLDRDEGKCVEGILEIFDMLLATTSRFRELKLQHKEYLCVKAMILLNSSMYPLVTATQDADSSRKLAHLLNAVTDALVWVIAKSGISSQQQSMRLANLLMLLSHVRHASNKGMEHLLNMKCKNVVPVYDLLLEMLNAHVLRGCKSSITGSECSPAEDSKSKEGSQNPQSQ

In the case of `CCOC(=O)C(=O)CCc1ccccc1`, the Potency result in experiment [1], in [2], in [3], in experiment [4], in experiment [5] and in experiment [6] was “inactive” throughout. The Potency entry in [7], in [8], in [9], in experiment [10], in [11] and in experiment [12] was “inactive” in each case. The Potency result in [13] and in experiment [16] was “inactive” in each case. Moreover, the result in [14] and in [15] was inactive.

Consider `CCC(=O)O[C@]1(C(=O)CCl)[C@@H](C)C[C@H]2[C@@H]3CCC4=CC(=O)C=C[C@]4(C)[C@@]3(F)[C@@H](O)C[C@@]21C`, for which the Potency result in experiment [1], in [2], in [4], in experiment [17], in [7] and in [18] was “inactive” in each case. Also, the Potency result in [8], in experiment [10], in experiment [11], in experiment [12], in [13] and in experiment [19] was “inactive” in each case. In addition, the Potency entry in experiment [16] is “inactive”. Moreover, the Potency in experiment [3] is 29.8 µM (active); in experiment [6] it was 0.0007 µM (active); in experiment [9], 0.0009 µM (active). Further, the compound was called inactive in experiment [14] and in experiment [15].

Turning to `O=C1OC(=O)C2C3C=CC(C3)C12` (configuration not stated), the Potency entry in experiment [1], in experiment [2], in experiment [3], in experiment [4], in [5] and in experiment [17] was “inactive” in each case. In addition, the Potency result in [18], in experiment [20], in experiment [8], in experiment [9], in [10] and in experiment [11] was “inactive” throughout. Besides, the Potency result in experiment [13], in [19] and in experiment [16] was “inactive” throughout. The compound was classed as inactive in experiment [14] and in [15].

With `CCN(CC)c1ccc(C(=C2C=CC(=[N+](CC)CC)C=C2)c2cc(S(=O)(=O)O)ccc2S(=O)(=O)[O-])cc1`, the Potency in [1] is 2.66 µM (active); in [4] it was 26.6 µM (active); in [8] it was 23.7 µM (active). Further, the Potency result in experiment [2], in [3], in experiment [6], in [17], in experiment [9] and in experiment [10] was “inactive” in each case. Further, the Potency result in [11], in experiment [12], in experiment [19] and in [16] was “inactive” in each case. Moreover, in experiment [15], the result was inactive.

As for `CC(C)=CCC/C(C)=C/CC/C(C)=C/CO`, the Potency in experiment [1] was 43.3 µM (active). Further, the Potency entry in [2], in experiment [4], in [18], in experiment [20], in experiment [8] and in experiment [9] was “inactive” each time. In addition, the Potency entry in [11], in experiment [12], in experiment [13], in experiment [19] and in experiment [16] was “inactive” throughout. The result in experiment [14] and in experiment [15] was inactive.

As for `CCCCCCCCCCO[C@@H]1O[C@H](CO)[C@@H](O)[C@H](O)[C@H]1O`, the Potency in experiment [1] was 61.1 µM (active). Further, the Potency result in experiment [2], in experiment [4], in experiment [5], in [7], in [18] and in [20] was “inactive” throughout. Further, the Potency entry in experiment [8], in [9], in [13] and in experiment [19] was “inactive” each time. In addition, in experiment [14], the call was inactive.

Consider `OC(CN1CCC(Cc2ccc(F)cc2)CC1)c1ccc(Cl)cc1` (configuration not stated), for which, in [1], the Potency was 23.7 µM (active). For the same compound, the Potency result in [2], in experiment [3], in experiment [5], in experiment [6], in [17] and in [8] was “inactive” in each case. Further, the Potency result in experiment [11] and in experiment [12] was “inactive” throughout. In addition, the result in [14] and in experiment [15] was inactive.
